Experimental data published in the supplement of paper PMC6555819.

Assays:
Test in all cases: PBM binding z-score (relative to random genomic background probes); higher = stronger binding; sequences stand for … in GC…GCGATTGACAGCGTAGAATGAAGG
[1] = test system: FXR:RXRa (NR concentration 270 nM, RXRa partner concentration 90 nM)
Summary of the method: (§1)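 Scanned fluorescence from custom Agilent 4×180K protein-binding microarrays was regression-normalized. Binding z-scores use random background probes as reference. Ligand-free nuclear receptor dimers were incubated on the arrays for 1 h and detected with antibodies against each partner (one per run).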

[2] = test system: LXRa:RXRa (NR concentration 270 nM, RXRa partner concentration 90 nM)
Summary of the method: as §1

[3] = test system: LXRa homodimer (NR concentration 270 nM)
Summary of the method: as §1

[4] = test system: LXRb:RXRa (NR concentration 270 nM, RXRa partner concentration 90 nM)
Summary of the method: as §1

[5] = test system: LXRb homodimer (NR concentration 270 nM)
Summary of the method: as §1

[6] = test system: PPARa:RXRa (NR concentration 270 nM, RXRa partner concentration 90 nM)
Summary of the method: as §1

[7] = test system: PPARg:RXRa (NR concentration 180 nM, RXRa partner concentration 90 nM)
Summary of the method: as §1

[8] = test system: PPARg:RXRa 270nM:90nM, anti-RXR (NR concentration 270 nM, RXRa partner concentration 90 nM)
Summary of the method: as §1

[9] = test system: PPARg:RXRa 30nM:10nM, anti-RXR (NR concentration 30 nM, RXRa partner concentration 10 nM)
Summary of the method: as §1

[10] = test system: PPARg:RXRa 90nM:30nM, anti-RXR (NR concentration 90 nM, RXRa partner concentration 30 nM)
Summary of the method: as §1

| Sequence | PBM binding z-score [1] | PBM binding z-score [2] | PBM binding z-score [3] | PBM binding z-score [4] | PBM binding z-score [5] | PBM binding z-score [6] | PBM binding z-score [7] | PBM binding z-score [8] | PBM binding z-score [9] | PBM binding z-score [10] |
| --- | --- | --- | --- | --- | --- | --- | --- | --- | --- | --- |
| GCTATTTGGTCAGTAAAAGGTCACACACCGGTCG | 3.6 | 4.54 | 5.27 | 4.71 | 1.54 | 4.7 | 3.46 | 4.72 | 2.76 | 4.46 |
| GCATTTAGGTAATACAAGGTGAAAGTCCGATTGT | 1.45 | 1.54 | 0.274 | 0.493 | -0.034 | 1.27 | 0.514 | 1.03 | 0.425 | 0.682 |
| CATACAGGGTCAACTAGGCCAGAGTAGGGACGGC | 6.88 | 4.92 | 0.472 | 4.1 | 0.96 | 5.82 | 6.43 | 5.91 | 2.49 | 4.66 |
| CCTACTGGGCCAAATGTCATTGATTCCAATGCTC | 0.068 | -0.00295 | -0.00298 | 0.307 | -0.155 | 3.42 | 7 | 7.26 | 6.52 | 7.54 |
| ACTATTAGTTGACATAGGGCAACCGATACGACGC | 0.176 | 0.333 | 0.152 | 0.7 | 0.719 | 0.537 | 1.45 | 0.934 | 0.646 | 1 |
| TCTTGTAGATCAAAAGTTAAGAAAGCCGAAGCCT | 0.493 | 0.329 | -0.368 | 0.277 | -0.137 | 1.31 | 1.83 | 4.32 | 3.84 | 4.55 |
| CGTCCAAGGTCTATGCTAGGTCAGTGAAAGCATT | 0.1 | 5.48 | 0.995 | 2.27 | -0.26 | 0.535 | -0.39 | -0.288 | -0.641 | -0.388 |
| ATCGAAAGGACGACGAGGTGAGTATACACCGTTT | 0.179 | -0.132 | -0.204 | -0.324 | -0.355 | -0.0942 | 1.08 | -0.0154 | 0.318 | 0.299 |
| GGAACGAGGGCATGTTGATAGCAGAGTTTGATGG | 0.438 | -0.0957 | 0.0371 | 0.12 | -0.293 | 0.843 | 0.848 | 0.668 | 0.0112 | -0.104 |
| ATCTCTAGGTAAAGATCGTTCAGTGAATGCAAAT | -0.176 | 1.87 | -0.123 | 0.339 | 0.387 | 0.218 | 0.287 | 0.923 | 0.249 | 0.749 |
| TCTAGTGGGTCACGGAGGTCACACACGACGGGTA | 6.17 | 5.14 | 2.85 | 4.62 | 0.568 | 5.74 | 9.39 | 7.63 | 5.61 | 7.51 |
| CCAGACCGGTGAAAGGTAACTCAGTCTGGTACGC | -0.0585 | 0.0819 | -0.526 | 0.182 | -0.601 | 2.13 | 2.61 | 4.02 | 1.71 | 3.56 |
| TCTTGTAAATCAACAGGAGGTTAAGAAAGATCGA | 0.826 | 1.32 | 0.389 | 1.1 | 0.0438 | 1.36 | 0.285 | 2.05 | 3.57 | 2.79 |
| CGAACTAGGTCAGAAGAGGACAGTGAAGGATGAT | 1.71 | 1.24 | -0.161 | 0.331 | -0.576 | 3.14 | 5.79 | 4.62 | 2.29 | 4.02 |
| TGAATGAGGTTATAAGATCAGGGGACGTTGCAAA | 1.42 | 1.51 | -0.106 | 1.61 | 0.309 | 2.73 | 1.65 | 1.96 | 0.887 | 1.28 |
| CCTTACGGGTCAAGGTTATAGGACGGGTGGTACG | 5.27 | 3.82 | 0.302 | 3.28 | 0.221 | 5.05 | 4.55 | 4.69 | 2.05 | 3.36 |
| CCGACTGGGGCATACGGTTACCATAAGCCAGCCC | -0.196 | -0.252 | -0.334 | -0.388 | -1.21 | 0.556 | 1.47 | 1.77 | 0.00419 | 1.13 |
| CCAGATAGGTGAGAAGGTAACTCAGCCTCGATTA | -0.0268 | 0.168 | 0.00136 | 0.105 | -0.314 | 1.14 | 1.1 | 2.3 | 0.791 | 1.76 |
| GCGACTGGGGCATCAGCAGGTTTCCATAACTTAA | -0.587 | -0.452 | -0.461 | 0.112 | -0.629 | 0.353 | 0.32 | 0.386 | -0.554 | -0.228 |
| AGAACGAGGGCAATGAGGTGATAGCACGGGTGGC | 0.341 | 0.494 | -0.43 | -0.215 | -0.118 | 1.72 | 1.75 | 1.46 | -0.142 | 0.347 |
| CGTCCAAGGTGAAAGGTCAGTGAAGAGATGACGG | 4.63 | 4.11 | 0.846 | 3.61 | -0.321 | 6.01 | 9.57 | 8.09 | 7.25 | 8.46 |
| CCGACTCGGGCAAGGTTACCATAACGCACAGCCA | -0.303 | 0.69 | -0.249 | 0.349 | -1.13 | 0.95 | 1.01 | 0.916 | -0.148 | -7.81e-07 |
| CCTACTGGGCCAAGGTCATTGTTCAGTCAAAGCA | 2.83 | 3.04 | 1.28 | 2.99 | -0.347 | 4.06 | 3.84 | 4.26 | 1.73 | 3.71 |
| AGAATGAGGTTAAGATCATGGAAACAGAATACAT | 2.01 | 1.71 | -0.0716 | 1.88 | -0.112 | 3.44 | 2.5 | 2.38 | 0.804 | 1.82 |
